# From PubChem BioAssay AID1209 (Sanford-Burnham Center for Chemical Genomics, 2008)
# Out of some 190,000 compounds screened, about 810 (0.43%) were called active. The full list was thinned out, with actives kept by preference. Values without a mark were called inactive. No stated cut-off is given here; in the data, active means inhibition above about 50%; inactive means the rest.
# Target: Mannose-6-phosphate isomerase (Homo sapiens) (UniProt P34949)
# Experiment: inhibitors of human PMI, primary screen, biochemical, fluorescence intensity, coupled assay (AID 1209);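 further: plate controls were DMSO vehicle for no effect and wells lacking substrate for full effect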
# Conditions: purified PMI enzyme, at 20 µM, active compounds read high
# Sequence of Mannose-6-phosphate isomerase (Homo sapiens) (P34949 whole entry, looked up): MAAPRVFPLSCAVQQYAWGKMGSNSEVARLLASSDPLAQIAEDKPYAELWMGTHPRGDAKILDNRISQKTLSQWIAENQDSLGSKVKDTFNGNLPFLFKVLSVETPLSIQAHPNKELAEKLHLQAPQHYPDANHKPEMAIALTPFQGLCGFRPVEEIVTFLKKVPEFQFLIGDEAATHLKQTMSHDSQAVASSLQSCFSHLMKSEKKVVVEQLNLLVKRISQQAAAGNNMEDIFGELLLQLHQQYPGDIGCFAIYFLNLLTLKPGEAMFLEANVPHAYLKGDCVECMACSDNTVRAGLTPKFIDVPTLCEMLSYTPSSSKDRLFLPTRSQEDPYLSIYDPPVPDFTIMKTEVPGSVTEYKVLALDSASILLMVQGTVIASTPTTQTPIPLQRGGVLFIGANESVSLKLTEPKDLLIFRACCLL
row,Structure (SMILES),inhibition
1,C[N+](C)(C)CCCNC(=O)c1ccc(/C=N/O)nc1,83.5% (active)
2,COc1cccc(C(=O)COc2ccc3ccc(=O)oc3c2)c1,-1.6%
3,O=C(N/N=C/c1ccc(-c2ccccc2[N+](=O)[O-])o1)c1cncc(Br)c1,33.3%
4,Cc1cc(C)n2nc(C(=O)OCCOc3ccc(Br)cc3)nc2n1,7.1%
5,O=C1CNC(=O)c2c(nc3n2CCC3)N1,-20.3%
6,COc1ccc2cc(CN(CC3CCCO3)C(=O)Nc3ccccc3OC)c(=O)[nH]c2c1 (stereo not drawn),3.2%
7,Cc1ccc(N2C(=O)[C@@H]3[C@H](C2=O)C2c4ccccc4C=CN2[C@@H]3C(=O)c2ccco2)c(C)c1 (stereo partly drawn),-31.4%
8,Cc1nc2ccc(NC(=S)NCCCO)cc2nc1C,-27.3%
9,COc1ccccc1-c1nn2c(C3COc4ccccc4O3)nnc2s1 (stereo not drawn),57.6% (active)
10,Oc1ccc(-c2csc(Nc3ncccn3)n2)cc1,-4.9%
11,Cc1cc([N+](=O)[O-])nn1CC(=O)Nc1sc2c(c1C(N)=O)CCCC2,10.8%
12,Cc1ccccc1N=Cc1cc2c(cc1[N+](=O)[O-])OCO2,22.6%
13,Cc1ccc(NS(=O)(=O)c2cc(C(=O)Nc3cccc(N(C)S(C)(=O)=O)c3)ccc2C)c(C)c1,5.7%
14,CCOc1cc(/C=N/O)ccc1OCc1ccc(F)cc1,-0.3%
15,CC(=O)c1cnc(-c2ccccc2Cl)s1,0.5%
16,O=C(CS(=O)(=O)c1ccc(Cl)cc1)NCCS(=O)(=O)c1ccc(Cl)cc1,59.5% (active)
17,COc1ccc(C(=O)COC(=O)c2cccnc2Cl)c(OC)c1,0.1%
18,COc1ccc2c(c1)CCc1sc(NC(=O)c3ccco3)nc1-2,31.4%
19,Cc1ccc([N+](=O)[O-])cc1-c1[nH]c(-c2ccc(O)c(O)c2)nc1-c1ccccc1,51.7% (active)
20,Cc1ccc(NC(=O)c2sc(=S)n(-c3cc(C)ccc3F)c2N)cc1,1.4%
21,Nc1ccccc1NC1CCCCC1,64.3% (active)
22,O=C(NCc1ccncc1)c1ccc(N2CCCC2)c([N+](=O)[O-])c1,72.1% (active)
23,Cc1cccc(Nc2c([N+](=O)[O-])c(=O)n(C)c3ccccc23)c1,2.7%
24,Cc1cccc(NC(=O)c2ccccc2OCC(=O)N2CCOCC2)c1C,11.4%
25,CC1Cc2ccccc2N1C(=O)CSc1nnc(-c2ccc(S(=O)(=O)N3CCOCC3)cc2)n1C (stereo not drawn),-0.3%
26,S=c1[nH]nc(C2COc3ccccc3O2)o1 (stereo not drawn),-16.3%

row,Structure (SMILES),inhibition
1,CCC1S/C(=N/C(=O)NC2CCCCC2)NC1=O (stereo not drawn),-8.6%
2,CN1Cc2sc(N)c(C#N)c2CC1(C)C,-8.4%
3,CCn1c(N)c(C(=O)NC)sc1=S,67.3% (active)
4,O=[N+]([O-])c1nn(-c2ccc3c(c2)OCCO3)n(O)c1=NC1CCCCCC1,12.3%
5,CCN(CC)CCOC(=O)c1c(C)oc2ccc(O)cc12,81.6% (active)
6,O=C(CCNc1ccc(Cc2ccncc2)cc1)c1cccc([N+](=O)[O-])c1,43.5%
7,COc1ccc(N=C2C(=O)Nc3ccccc32)cc1,12.5%
8,COc1ccc(C(=O)CNc2ccc3ccccc3c2)cc1,76.9% (active)
9,CNC(=S)N(CCc1c(C)[nH]c2ccc(OC)cc12)Cc1cccnc1,16%
10,C/C(=C\C(=O)Nc1nccs1)c1ccccc1,9.8%
11,NS(=O)(=O)c1ccc(NC(=O)COC(=O)/C=C/c2ccc([N+](=O)[O-])cc2)cc1,-1.2%
12,CN(C)CCCN(C(=O)c1cc2ccccc2oc1=O)c1nc2c(F)cccc2s1,7.5%
13,COC(=O)c1ccccc1NC(=O)c1sc(=S)n(C)c1N,-14.8%
14,Cc1ccc(N2CCN(CC(=O)Nc3c(C(=O)C4CC4)oc4ccccc34)CC2)cc1,-11.1%
15,Cc1cccc(NC(=O)C(=O)NCCc2c[nH]c3ccccc23)c1C,12.5%
16,COc1ccc(OC)c(NS(=O)(=O)c2ccc(NC(=O)c3ccc(NS(C)(=O)=O)cc3)cc2)c1,1.4%
17,Cc1ccc2[nH]c3c(c2c1)CCc1cn[nH]c1-3,69.4% (active)
18,Cc1cccc(CSc2nc3c(c(-c4cccs4)c2C#N)CN(C)CC3)c1,69.6% (active)
19,C=CCn1c(NC(=O)CC)c(C(=O)OCC)sc1=S,17.3%
20,O=C(Oc1ccc(C(=S)N2CCOCC2)cc1)c1ccc(Br)cc1,5.3%
21,O=C(CCC1CCCCC1)NCCN1C2=NC[C@H](Cc3ccccc3)N2C[C@H]1Cc1ccc(O)cc1,8%
22,O=S(=O)(NC1=NCCC1)c1cccc(NC(=S)NCCc2ccccc2)c1,2.3%
23,O=C(C1CCC(C(=O)N2CCc3ccccc32)CC1)N1CCc2ccccc21 (stereo not drawn),3.2%
24,Cc1cc(C)c(O)c(N)c1,33.4%
25,C/C(=C\C(=O)c1ccccc1)NNc1nc2ccccc2s1,-3.4%
26,COc1ccccc1C(OC(=O)c1cccs1)C(=O)NCc1ccco1 (stereo not drawn),-1.9%

row,Structure (SMILES),inhibition
1,COc1cc(N=c2ssnc2Cl)c(OC)cc1Cl,98.9% (active)
2,C=CCn1c(NC(=O)c2ccco2)c(S(=O)(=O)c2ccccc2)c2nc3ccccc3nc21,7.1%
3,Cc1ccc2oc(-c3ccccc3C(=O)O)cc(=O)c2c1,-3.3%
4,Cc1ccccc1-c1cc(C(=O)Nc2sc(C)c(C)c2C(N)=O)c2ccccc2n1,19.7%
5,CCOC(=O)c1cc(CC)sc1/N=C/c1c(O)ccc2ccccc12,37.2%
6,CC1(C)CNc2cc([N+](=O)[O-])ccc2S1,1.5%
7,COc1ccc(/C=N/NC(=O)c2nn(-c3ccccc3)c(=O)c3c(N)scc23)cc1,60.7% (active)
8,CN1CCC(N(C)C(=O)/C=C/c2cn(-c3ccccc3)nc2-c2cccs2)CC1,-5.9%
9,O=[N+]([O-])c1cccc(N=Cc2sc3ccccc3c2O)c1,13.3%
10,COc1ccc(CN2C(=O)NC3(CCOc4ccccc43)C2=O)cc1F (stereo not drawn),7.7%
11,Cc1nnc(SCC(=O)c2ccc([N+](=O)[O-])cc2)s1,2.6%
12,O=C(NN=C1CCCC1)c1sc2ccccc2c1Cl,-19.6%
13,CC(C)(C)NC(=O)COc1ccc(CNc2ncn[nH]2)cc1,6.1%
14,COc1cc(/C=C/C(=O)OCC(=O)Nc2cc(C(F)(F)F)ccc2N2CCOCC2)ccc1O,13%
15,CCC(C)C1=CC(=Nc2c(C)n(C)n(-c3ccccc3)c2=O)C=C(C(C)CC)C1=O (stereo not drawn),52.2% (active)
16,Cc1ccc(/C=N/N(C)C2=NS(=O)(=O)c3ccccc32)o1,107% (active)
17,COc1ccc(/C=C(/NC(=O)c2ccccc2)C(=O)N/N=C/c2ccncc2)c(OC)c1,18.6%
18,COc1ccc2nc(C(C)O)[nH]c2c1 (stereo not drawn),5.1%
19,COc1ccc(S(=O)(=O)NC(CC(=O)NCCc2ccc(OC)c(OC)c2)C(C)C)cc1 (stereo not drawn),-5%
20,CCS(=O)(=O)c1ccc2c(c1)N(S(=O)(=O)c1ccc(Cl)cc1)CC(C(=O)O)O2 (stereo not drawn),-3.9%
21,CCCNc1nc2c(c(=O)n(C)c(=O)n2C)n1Cc1ccc(F)cc1,15.7%
22,COc1ccc2nc(S(=O)Cc3ncc(C)c(OC)c3C)[nH]c2c1 (stereo not drawn),72.5% (active)
23,CCCC(=O)N1c2ccccc2C(=C2SC(C(=O)OC)=C(C(=O)OC)S2)C(=S)C1(C)C,62.1% (active)
24,C=CCOC(=O)C1=C[C@H](c2ccc(Br)cc2)[C@@H](CCCO)[C@H](OCC)O1,17.5%
25,CCN(C(=S)Nc1cccnc1)c1ccccc1,4%
26,CCOc1cc(C(C#N)N2CCOCC2)ccc1OC (stereo not drawn),12%

row,Structure (SMILES),inhibition
1,CC(/C=C/c1ccccc1)NC(N)=O (stereo not drawn),-3.3%
2,COc1cc(-c2cc(=O)c3ccccc3o2)ccc1O,5.9%
3,CS(=O)(=O)N1CCN(c2ccc(NC(=O)CSc3nnc(-c4ccco4)o3)cc2)CC1,-8.2%
4,COc1ccc2cc(/C(C)=N/NC(=O)C3CC3)ccc2c1,-1.6%
5,CN1CCN(C(=O)c2sc(=S)n(-c3ccccc3)c2N)CC1,2.8%
6,C/C(=N\NC(=O)c1ccc([N+](=O)[O-])cc1)c1c(O)cc(C)oc1=O,-40.7%
7,NC(=O)c1c(-c2cccs2)csc1N,34.2%
8,O=C1OC(Nc2cc(Br)cc3cccnc23)c2ccccc21 (stereo not drawn),14.2%
9,CCC(C)(C(=O)NC1CCCCC1)N(Cc1ccco1)C(=O)CC1NC(=O)NC1=O (stereo not drawn),8.4%
10,COc1ccc(NC(=S)Nn2cnnc2)cc1OC,61.2% (active)
11,CCOC(=O)c1c(NCc2ccccc2)n[nH]c1C,13.3%
12,O=C1CCC([N+](=O)[O-])C(c2cccc(Br)c2)N1 (stereo not drawn),-1%
13,CSc1ccc(/C=C/c2ccc3cccc(O)c3n2)cc1,-33.5%
14,CCOP(=O)(OCC)C(Nc1ccc(C)cc1)c1ccco1 (stereo not drawn),-14.5%
15,COC(=O)Cc1c(C)nc2nc(-c3ccco3)[nH]n2c1=O,-34.2%
16,C=CCOc1c(Cl)cc(CNc2ccc3[nH]c(=O)[nH]c3c2)cc1OC,26.3%
17,O=C(O)c1cc(-c2ccc(/C=C3/SC(=S)N(Cc4ccccc4)C3=O)o2)ccc1Cl,-29.3%
18,COC1=C(OC)C(=O)C(CCCCCCCCCCO)=C(C)C1=O,53.5% (active)
19,CC1Cc2ccccc2N1C(=O)CSc1nnc(-c2ccc(S(=O)(=O)N3CCCC3)cc2)n1C (stereo not drawn),60.6% (active)
20,CCOC(=O)Cc1csc(NC(=O)c2c(O)c3ccccc3n(C)c2=O)n1,7.5%
21,CCOC(=O)CSc1nc2sccc2c(=O)[nH]1,2.3%
22,COc1ccc(N2CCN(S(=O)(=O)c3cccc(C(F)(F)F)c3)CC2)cc1,-0.4%
23,CCOC(=O)c1sc(=S)n(-c2cccc(OC)c2)c1N,63.2% (active)
24,CCOC(=O)c1ccc(N=c2scc(C)n2CC)cc1,-8.8%
25,S=c1nc(-c2ccccc2)n(CCCn2ccnc2)c2c1CCCC2,1.7%
